Targets with a hit are over-represented here; the source holds about 7,900 in all. About 0.6% of all pairs of compound and target were hits. A number with no mark means an inactive call.
What follows are targets tested with CC1=C(C=C(C=C1)NC(=O)C2=CC(=CC=C2)C(C)(C)C#N)NC3=CC4=C(C=C3)N=CN(C4=O)C (assay: log2 fold change, soluble protein after heating vs DMSO (PISA); higher = thermal stabilisation; K562 cells, 10 uM, 30 min; active = over 0.2 and 3.5 SD of the protein, either way, in both replicates (recomputed)).
In short: (§1)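 For each measurement, 10 μM compound was applied for 30 min to K562 cells at 2×10^6 cells/mL. Aliquots were heated for 3 min across 48°C-58°C, pooled, and extracted in PBS with 0.5% NP-40 at 4°C; the supernatant after 21,000xg for 90 min was soluble protein. This was quantified by TMTpro 16plex LC-MS/MS with channel sums equalised, and thermal stability was reported relative to control samples from duplicates, on a log2 fold-change scale.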
Sequence of UniProt P28065 (P28065 whole entry, looked up): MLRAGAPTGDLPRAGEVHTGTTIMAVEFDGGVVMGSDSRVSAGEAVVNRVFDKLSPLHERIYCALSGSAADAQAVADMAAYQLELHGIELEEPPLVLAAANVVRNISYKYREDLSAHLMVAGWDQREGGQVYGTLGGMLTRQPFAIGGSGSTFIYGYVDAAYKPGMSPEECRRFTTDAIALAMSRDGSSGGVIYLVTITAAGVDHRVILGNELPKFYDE
Sequence of UniProt Q02156 (Q02156 whole entry, looked up): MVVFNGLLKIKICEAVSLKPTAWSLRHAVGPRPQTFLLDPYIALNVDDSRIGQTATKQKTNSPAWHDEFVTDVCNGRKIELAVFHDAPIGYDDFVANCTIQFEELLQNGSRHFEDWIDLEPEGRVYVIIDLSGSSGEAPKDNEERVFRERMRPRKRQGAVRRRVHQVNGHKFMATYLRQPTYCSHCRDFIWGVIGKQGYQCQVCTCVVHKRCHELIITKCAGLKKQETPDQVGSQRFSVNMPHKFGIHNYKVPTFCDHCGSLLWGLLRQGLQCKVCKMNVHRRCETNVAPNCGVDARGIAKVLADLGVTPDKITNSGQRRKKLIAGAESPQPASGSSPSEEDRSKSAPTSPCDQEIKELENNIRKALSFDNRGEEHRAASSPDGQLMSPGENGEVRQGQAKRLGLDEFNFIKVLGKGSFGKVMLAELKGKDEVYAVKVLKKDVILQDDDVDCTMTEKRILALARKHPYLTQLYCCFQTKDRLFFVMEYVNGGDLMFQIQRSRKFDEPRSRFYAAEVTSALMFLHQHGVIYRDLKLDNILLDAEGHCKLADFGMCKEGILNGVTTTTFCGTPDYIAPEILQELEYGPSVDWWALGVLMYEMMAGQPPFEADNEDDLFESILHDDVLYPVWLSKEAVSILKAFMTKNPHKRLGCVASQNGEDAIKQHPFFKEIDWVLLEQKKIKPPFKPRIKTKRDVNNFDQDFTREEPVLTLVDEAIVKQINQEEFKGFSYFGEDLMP
Sequence of UniProt Q8N2W9 (Q8N2W9 whole entry, looked up): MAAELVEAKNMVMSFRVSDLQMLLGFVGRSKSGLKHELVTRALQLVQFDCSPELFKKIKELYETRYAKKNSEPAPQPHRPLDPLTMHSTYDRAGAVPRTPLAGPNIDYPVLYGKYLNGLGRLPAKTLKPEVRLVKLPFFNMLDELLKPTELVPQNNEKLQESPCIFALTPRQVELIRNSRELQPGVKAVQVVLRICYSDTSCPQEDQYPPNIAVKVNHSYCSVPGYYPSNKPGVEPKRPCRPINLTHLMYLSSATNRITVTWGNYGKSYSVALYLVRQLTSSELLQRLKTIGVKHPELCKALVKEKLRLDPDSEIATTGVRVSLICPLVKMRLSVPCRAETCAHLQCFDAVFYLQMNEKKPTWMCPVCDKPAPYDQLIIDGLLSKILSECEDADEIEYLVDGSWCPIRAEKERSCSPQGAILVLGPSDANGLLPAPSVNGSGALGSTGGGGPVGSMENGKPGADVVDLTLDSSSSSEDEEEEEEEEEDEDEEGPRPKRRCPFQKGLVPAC
Sequence of UniProt Q9NYI0 (Q9NYI0 whole entry, looked up): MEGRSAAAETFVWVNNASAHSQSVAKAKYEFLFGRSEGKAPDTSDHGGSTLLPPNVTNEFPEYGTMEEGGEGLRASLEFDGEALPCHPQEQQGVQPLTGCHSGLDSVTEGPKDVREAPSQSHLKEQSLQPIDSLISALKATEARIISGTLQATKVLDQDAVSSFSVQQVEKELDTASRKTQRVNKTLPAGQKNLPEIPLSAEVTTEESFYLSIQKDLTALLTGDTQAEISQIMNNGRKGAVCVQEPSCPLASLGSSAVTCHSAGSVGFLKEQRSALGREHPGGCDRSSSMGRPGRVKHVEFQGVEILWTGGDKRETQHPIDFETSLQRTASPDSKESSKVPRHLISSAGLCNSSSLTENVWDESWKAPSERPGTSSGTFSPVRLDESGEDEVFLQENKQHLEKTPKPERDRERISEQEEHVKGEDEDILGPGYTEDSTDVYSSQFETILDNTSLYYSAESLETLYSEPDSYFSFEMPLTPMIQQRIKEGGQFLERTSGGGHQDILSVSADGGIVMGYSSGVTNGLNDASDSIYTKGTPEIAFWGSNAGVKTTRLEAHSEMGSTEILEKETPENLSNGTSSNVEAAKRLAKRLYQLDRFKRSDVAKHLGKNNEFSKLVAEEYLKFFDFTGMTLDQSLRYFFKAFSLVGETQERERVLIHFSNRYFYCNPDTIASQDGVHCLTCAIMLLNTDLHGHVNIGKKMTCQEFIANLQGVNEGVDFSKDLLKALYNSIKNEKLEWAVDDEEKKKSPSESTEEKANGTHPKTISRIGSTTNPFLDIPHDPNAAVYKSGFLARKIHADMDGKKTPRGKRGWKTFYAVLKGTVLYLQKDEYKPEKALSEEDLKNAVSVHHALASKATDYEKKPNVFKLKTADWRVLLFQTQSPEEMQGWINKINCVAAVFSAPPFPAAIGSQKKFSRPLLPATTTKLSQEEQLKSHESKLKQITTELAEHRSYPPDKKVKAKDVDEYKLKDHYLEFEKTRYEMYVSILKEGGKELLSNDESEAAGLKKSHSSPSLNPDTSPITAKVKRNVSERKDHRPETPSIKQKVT
Sequence of UniProt Q86UU1 (Q86UU1 whole entry, looked up): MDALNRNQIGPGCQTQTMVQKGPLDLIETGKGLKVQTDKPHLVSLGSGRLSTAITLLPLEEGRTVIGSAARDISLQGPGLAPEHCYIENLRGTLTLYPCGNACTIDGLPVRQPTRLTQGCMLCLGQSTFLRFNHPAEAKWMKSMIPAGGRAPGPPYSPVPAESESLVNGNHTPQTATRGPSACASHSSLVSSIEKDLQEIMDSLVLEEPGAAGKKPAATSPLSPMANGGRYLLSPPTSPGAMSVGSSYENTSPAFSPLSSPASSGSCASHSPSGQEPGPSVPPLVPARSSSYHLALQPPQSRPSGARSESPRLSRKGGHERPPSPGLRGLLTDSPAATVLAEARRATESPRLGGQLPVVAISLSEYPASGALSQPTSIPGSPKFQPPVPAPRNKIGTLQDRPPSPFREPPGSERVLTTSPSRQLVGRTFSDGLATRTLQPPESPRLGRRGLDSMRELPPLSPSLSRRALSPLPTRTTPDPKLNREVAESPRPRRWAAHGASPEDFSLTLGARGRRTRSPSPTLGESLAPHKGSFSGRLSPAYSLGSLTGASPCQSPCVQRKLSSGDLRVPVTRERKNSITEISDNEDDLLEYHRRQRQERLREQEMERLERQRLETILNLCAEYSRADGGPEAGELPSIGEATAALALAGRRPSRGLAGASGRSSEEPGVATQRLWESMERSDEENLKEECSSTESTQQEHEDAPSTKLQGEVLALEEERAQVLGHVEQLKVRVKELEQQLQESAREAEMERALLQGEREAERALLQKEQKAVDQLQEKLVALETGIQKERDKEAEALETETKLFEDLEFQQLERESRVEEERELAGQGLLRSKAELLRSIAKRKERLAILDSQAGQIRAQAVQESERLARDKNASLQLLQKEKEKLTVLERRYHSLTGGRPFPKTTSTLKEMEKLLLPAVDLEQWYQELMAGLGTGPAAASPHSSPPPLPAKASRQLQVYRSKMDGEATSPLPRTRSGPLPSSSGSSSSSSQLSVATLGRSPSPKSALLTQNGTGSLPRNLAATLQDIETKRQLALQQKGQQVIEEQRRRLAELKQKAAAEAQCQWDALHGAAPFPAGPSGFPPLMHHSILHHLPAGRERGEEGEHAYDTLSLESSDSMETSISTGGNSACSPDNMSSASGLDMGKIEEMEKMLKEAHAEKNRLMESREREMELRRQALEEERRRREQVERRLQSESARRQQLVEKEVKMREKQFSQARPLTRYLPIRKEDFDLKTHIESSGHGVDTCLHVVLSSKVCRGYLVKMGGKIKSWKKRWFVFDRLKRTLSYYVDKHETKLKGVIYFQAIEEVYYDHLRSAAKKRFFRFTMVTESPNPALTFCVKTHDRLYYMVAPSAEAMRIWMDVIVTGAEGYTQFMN
Sequence of UniProt Q6EEV4 (Q6EEV4 whole entry, looked up): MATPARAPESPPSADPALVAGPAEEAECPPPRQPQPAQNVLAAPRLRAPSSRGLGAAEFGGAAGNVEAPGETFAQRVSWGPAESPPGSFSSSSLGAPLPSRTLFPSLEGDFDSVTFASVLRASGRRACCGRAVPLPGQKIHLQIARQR
Sequence of UniProt Q14442 (Q14442 whole entry, looked up): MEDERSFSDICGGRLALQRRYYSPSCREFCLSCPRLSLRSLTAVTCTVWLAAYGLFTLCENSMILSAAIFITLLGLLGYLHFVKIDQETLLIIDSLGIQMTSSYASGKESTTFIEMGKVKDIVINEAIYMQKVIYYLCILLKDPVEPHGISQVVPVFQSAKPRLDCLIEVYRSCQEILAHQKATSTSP
Sequence of UniProt P60484 (P60484 whole entry, looked up): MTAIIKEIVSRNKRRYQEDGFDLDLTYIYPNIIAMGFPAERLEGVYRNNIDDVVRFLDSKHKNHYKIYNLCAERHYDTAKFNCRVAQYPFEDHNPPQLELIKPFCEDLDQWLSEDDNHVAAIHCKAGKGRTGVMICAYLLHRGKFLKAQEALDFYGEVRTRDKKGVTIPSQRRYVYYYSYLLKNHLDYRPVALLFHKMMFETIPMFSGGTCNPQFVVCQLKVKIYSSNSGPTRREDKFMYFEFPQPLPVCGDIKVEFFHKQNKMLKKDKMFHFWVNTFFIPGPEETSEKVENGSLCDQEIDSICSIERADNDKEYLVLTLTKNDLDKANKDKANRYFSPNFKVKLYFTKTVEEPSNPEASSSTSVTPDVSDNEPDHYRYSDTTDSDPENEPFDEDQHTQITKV
Sequence of UniProt O43924 (O43924 whole entry, looked up): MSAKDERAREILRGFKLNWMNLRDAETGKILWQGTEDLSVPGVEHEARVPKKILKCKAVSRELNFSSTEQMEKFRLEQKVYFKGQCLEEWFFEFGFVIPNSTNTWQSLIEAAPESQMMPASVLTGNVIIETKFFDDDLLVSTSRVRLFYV
Sequence of UniProt Q15126 (Q15126 whole entry, looked up): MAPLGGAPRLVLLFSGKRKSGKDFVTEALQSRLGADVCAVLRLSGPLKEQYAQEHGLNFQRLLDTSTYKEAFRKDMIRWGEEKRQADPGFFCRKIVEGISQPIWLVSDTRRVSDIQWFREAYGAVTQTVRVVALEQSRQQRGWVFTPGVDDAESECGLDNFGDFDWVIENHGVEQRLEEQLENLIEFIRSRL
For PCBP2 (UniProt F8VRH0), the log2 fold change was 0.419.
Target PMVK (UniProt Q15126) has a log2 fold change of 0.006.
With PHC3 isoform 7 (UniProt Q8NDX5) the log2 fold change was 0.102.
Work on PDE6D (UniProt O43924) yielded a log2 fold change of -0.081.
Target PSMB9 (UniProt P28065) has a log2 fold change of -0.137.
For PRKD2 (UniProt M0R346), the log2 fold change was -0.011.
For PRKCE (UniProt Q02156), the log2 fold change was 0.041.
Work on POLR2M (UniProt Q6EEV4) yielded a log2 fold change of 0.091.
Work on PSMC3 (UniProt E9PLG2) yielded a log2 fold change of -0.381.

These targets were tested with CC1=C(C=C(C=C1)NC(=O)C2=CC(=CC=C2)N(C)C)NC(=O)C3=CC=C(C=C3)O in the same assay as above.
In short: as §1
With PTEN isoform 2 (UniProt P60484) the log2 fold change was -0.035.
PHLDB1 isoform 2 (UniProt Q86UU1) showed a log2 fold change of 0.01.
Work on PPP2R5C isoform 2 (UniProt Q13362) yielded a log2 fold change of -0.047.
PLCXD1 (UniProt Q9NUJ7) gave a log2 fold change of 0.05.
POLR2E (UniProt P19388) gave a log2 fold change of -0.094.
Work on PIAS4 (UniProt Q8N2W9) yielded a log2 fold change of -0.137.
For PMS2CL (UniProt Q68D20), the log2 fold change was 0.089.
For PHRF1 (UniProt Q9P1Y6), the log2 fold change was -0.052.
With PSMA3 (UniProt G3V4X5) the log2 fold change was -0.046.
For PIGH (UniProt Q14442), the log2 fold change was 0.001.
PCBP2 (UniProt F8VZX2) showed a log2 fold change of -0.14.
Work on PDE4A (UniProt P27815) yielded a log2 fold change of -0.028.
PUF60 isoform 2 (UniProt Q9UHX1) showed a log2 fold change of 0.04.
PSD3 (UniProt Q9NYI0) gave a log2 fold change of -0.059.
PSMA3 (UniProt H0YJ03) gave a log2 fold change of 0.019.
Target PCF11 (UniProt O94913) has a log2 fold change of 0.045.

The targets below were run with CC1=CC=C(C=C1)SC2=C3C=C(SC3=CN=C2)C(=O)N in the same assay as above.
In short: as §1
PCNX1 (UniProt Q96RV3) showed a log2 fold change of -0.373.
PCBP2 (UniProt F8VRH0) gave a log2 fold change of 0.019.
For PPP2R5B (UniProt Q15173), the log2 fold change was -0.131.
Work on PTEN isoform 2 (UniProt P60484) yielded a log2 fold change of 0.13.
Target PHLDB1 isoform 2 (UniProt Q86UU1) has a log2 fold change of 0.047.
Work on PHC3 isoform 7 (UniProt Q8NDX5) yielded a log2 fold change of 0.088.
In the case of PSMC1 (UniProt G3V4X1), the log2 fold change is reported as -0.384.
POLR2E (UniProt P19388) showed a log2 fold change of 0.
For PIAS4 (UniProt Q8N2W9), the log2 fold change was -0.101.
PRR14L (UniProt Q5THK1) showed a log2 fold change of -0.039.
PHRF1 (UniProt Q9P1Y6) was tested, and the log2 fold change was -0.034.
For PSMA3 (UniProt G3V4X5), the log2 fold change was -0.117.
PSMB9 (UniProt P28065) gave a log2 fold change of -0.032.
With PIGH (UniProt Q14442) the log2 fold change was 0.027.
Target PDE4A (UniProt P27815) has a log2 fold change of -0.047.
With PUF60 isoform 2 (UniProt Q9UHX1) the log2 fold change was 0.199.
PRKCE (UniProt Q02156) was tested, and the log2 fold change was -0.012.
For PSD3 (UniProt Q9NYI0), the log2 fold change was -0.01.
With POLR2M (UniProt Q6EEV4) the log2 fold change was -0.062.
For PSMA3 (UniProt H0YJ03), the log2 fold change was 0.019.
PCF11 (UniProt O94913) gave a log2 fold change of 0.019.

The targets below were run with CC1=NC(=CC=C1)C2=C(N=C(N2)C(C)(C)C)C3=CC4=NC=CN=C4C=C3 in the same assay as above.
In short: as §1
PCBP2 (UniProt F8VRH0) was tested, and the log2 fold change was 0.172.
Target PTEN isoform 2 (UniProt P60484) has a log2 fold change of 0.064.
In the case of PHLDB1 isoform 2 (UniProt Q86UU1), the log2 fold change is reported as 0.047.
Work on PHC3 isoform 7 (UniProt Q8NDX5) yielded a log2 fold change of 0.266.
PPP2R5C isoform 2 (UniProt Q13362) gave a log2 fold change of 0.022.
POLR2E (UniProt P19388) was tested, and the log2 fold change was -0.091.
In the case of PSMD8 (UniProt K7ERW6), the log2 fold change is reported as -0.283.
PIAS4 (UniProt Q8N2W9) was tested, and the log2 fold change was 0.222.
Work on PDE4DIP (UniProt E9PS60) yielded a log2 fold change of 0.013.
Target PDE6D (UniProt O43924) has a log2 fold change of -0.117.
In the case of PSMA3 (UniProt G3V4X5), the log2 fold change is reported as 0.184.
PSMB9 (UniProt P28065) was tested, and the log2 fold change was -0.342.
For PIGH (UniProt Q14442), the log2 fold change was 0.
Target PCBP2 (UniProt F8VZX2) has a log2 fold change of 0.005.
PUM1 (UniProt Q14671) gave a log2 fold change of -0.028.
PDE4A (UniProt P27815) showed a log2 fold change of 0.062.
In the case of PRKCE (UniProt Q02156), the log2 fold change is reported as 0.048.
PSD3 (UniProt Q9NYI0) gave a log2 fold change of 0.023.
Target POLR2M (UniProt Q6EEV4) has a log2 fold change of 0.046.
PSMC3 (UniProt E9PLG2) showed a log2 fold change of -0.217.
PSMA3 (UniProt H0YJ03) was tested, and the log2 fold change was -0.194.
PCF11 (UniProt O94913) showed a log2 fold change of -0.018.

Each target was assayed with CCCCN(Cc1ccc(C(=O)NO)cc1)C(=O)Nc1ccccc1 [Nexturastat A] in the same assay as above.
In short: as §1
With PCNX1 (UniProt Q96RV3) the log2 fold change was 0.106.
PCBP2 (UniProt F8VRH0) was tested, and the log2 fold change was 0.136.
PMVK (UniProt Q15126) was tested, and the log2 fold change was 0.085.
For PHLDB1 isoform 2 (UniProt Q86UU1), the log2 fold change was 0.045.
PHC3 isoform 7 (UniProt Q8NDX5) was tested, and the log2 fold change was -0.43.
For POLR2E (UniProt P19388), the log2 fold change was 0.005.
PIAS4 (UniProt Q8N2W9) showed a log2 fold change of 0.353.
Target PDE6D (UniProt O43924) has a log2 fold change of 0.15.
Work on PMS2CL (UniProt Q68D20) yielded a log2 fold change of -0.109.
PSMB9 (UniProt P28065) showed a log2 fold change of -0.233.
For PIGH (UniProt Q14442), the log2 fold change was 0.141.
For PDE4A (UniProt P27815), the log2 fold change was 0.061.
PRKD2 (UniProt M0R346) showed a log2 fold change of 0.236.
PRKCE (UniProt Q02156) gave a log2 fold change of -0.242.
POLR2M (UniProt Q6EEV4) was tested, and the log2 fold change was -0.403.
PSMC3 (UniProt E9PLG2) showed a log2 fold change of 0.04.
